Measurements reported in PubChem BioAssay AID1159580 (chemical genetic matrix, 2015).
The whole screen tested about 5,500 compounds, of which about 2,000 (36%) were called active. Another 18% or so got no clear call; they are omitted. No stated cut-off is given here; in the data, active means normalized growth mostly below about 0.91 (no sharp cut-off); inconclusive means no clear call, values can overlap the other calls; inactive means mostly above about 0.92. The list shows a part of the results.

Experiment: chemical genetic growth profiling, strain panel (AID 1159580);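 further: tested at 20 µM; growth read once vehicle control cultures reached saturation at 30 °C; 1 = growth at the plate median or of vehicle wells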
Conditions: growth OD

Measured: normalized growth

CNC(=O)Oc1ccccc1OC(C)C
inactive: S. cerevisiae deletion strains, locus YJR043C, strain POL32, stronger effect = lower value 1.01 | S. cerevisiae deletion strains, locus YJR075W, strain HOC1, stronger effect = lower value 1.02 | S. cerevisiae deletion strains, locus YKL009W, strain mrt4, stronger effect = lower value 0.986 | S. cerevisiae deletion strains, locus YKL068W, stronger effect = lower value 0.991 | S. cerevisiae deletion strains, locus YKL085W, strain MDH1 (second series), stronger effect = lower value 0.982 | S. cerevisiae deletion strains, locus YKL085W, strain MDH1, stronger effect = lower value 0.982 | S. cerevisiae deletion strains, locus YKL160W, strain elf1, stronger effect = lower value 0.996 | S. cerevisiae deletion strains, locus YKL190W, strain CNB1, stronger effect = lower value 1.01 | S. cerevisiae deletion strains, locus YKR001C, strain vps1, stronger effect = lower value 0.99 | S. cerevisiae deletion strains, locus YKR026C, strain gcn3, stronger effect = lower value 0.993 | S. cerevisiae deletion strains, locus YKR091W, strain srl3, stronger effect = lower value 0.989 | S. cerevisiae deletion strains, locus YLL001W, strain dnm1, stronger effect = lower value 0.995 | S. cerevisiae deletion strains, locus YLL026W, stronger effect = lower value 0.986 | S. cerevisiae deletion strains, locus YLL041C, strain sdh2, stronger effect = lower value 0.994 | S. cerevisiae deletion strains, locus YLR027C, strain aat2, stronger effect = lower value 0.995 | S. cerevisiae deletion strains, locus YLR039C, strain RIC1, stronger effect = lower value 1.05 | S. cerevisiae deletion strains, locus YLR058C, strain SHM2, stronger effect = lower value 1.02 | S. cerevisiae deletion strains, locus YLR102C, strain apc9, stronger effect = lower value 0.988 | S. cerevisiae deletion strains, locus YLR221C, strain rsa3, stronger effect = lower value 0.986 | S. cerevisiae deletion strains, locus YLR258W, strain gsy2, stronger effect = lower value 0.984 | S. cerevisiae deletion strains, locus YLR262C, strain YPT6 (second series), stronger effect = lower value 1.01 | S. cerevisiae deletion strains, locus YLR262C, strain YPT6, stronger effect = lower value 1.06 | S. cerevisiae deletion strains, locus YLR268W, strain sec22, stronger effect = lower value 0.99 | S. cerevisiae deletion strains, locus YLR320W, strain mms22, stronger effect = lower value 0.987 | S. cerevisiae deletion strains, locus YLR330W, strain CHS5, stronger effect = lower value 1.02 | S. cerevisiae deletion strains, locus YLR342W, strain FKS1 (second series), stronger effect = lower value 1 | S. cerevisiae deletion strains, locus YLR342W, strain FKS1, stronger effect = lower value 0.99 | S. cerevisiae deletion strains, locus YLR357W, strain rsc2, stronger effect = lower value 0.953 | S. cerevisiae deletion strains, locus YLR370C, strain arc18, stronger effect = lower value 0.992 | S. cerevisiae deletion strains, locus YLR371W, strain rom2, stronger effect = lower value 0.987 | S. cerevisiae deletion strains, locus YLR384C, strain iki3, stronger effect = lower value 0.99 | S. cerevisiae deletion strains, locus YLR418C, strain cdc73, stronger effect = lower value 0.97 | S. cerevisiae deletion strains, locus YML016C, strain PPZ1, stronger effect = lower value 1.03 | S. cerevisiae deletion strains, locus YML032C, strain rad52, stronger effect = lower value 0.989 | S. cerevisiae deletion strains, locus YML120C, strain ndi1, stronger effect = lower value 0.986 | S. cerevisiae deletion strains, locus YML124C, strain tub3, stronger effect = lower value 0.991 | S. cerevisiae deletion strains, locus YMR058W, strain fet3, stronger effect = lower value 0.989 | S. cerevisiae deletion strains, locus YMR078C, strain ctf18, stronger effect = lower value 0.985 | S. cerevisiae deletion strains, locus YMR125W, strain sto1, stronger effect = lower value 0.957 | S. cerevisiae deletion strains, locus YMR129W, stronger effect = lower value 0.995 | S. cerevisiae deletion strains, locus YMR205C, strain PFK2, stronger effect = lower value 0.984 | S. cerevisiae deletion strains, locus YMR223W, strain ubp8, stronger effect = lower value 0.986 | S. cerevisiae deletion strains, locus YMR231W, strain pep5, stronger effect = lower value 0.988 | S. cerevisiae deletion strains, locus YMR263W, strain SAP30, stronger effect = lower value 1.03 | S. cerevisiae deletion strains, locus YMR307W, strain GAS1, stronger effect = lower value 0.988 | S. cerevisiae deletion strains, locus YNL067W, strain RPL9B, stronger effect = lower value 1.03 | S. cerevisiae deletion strains, locus YNL071W, strain lat1, stronger effect = lower value 1 | S. cerevisiae deletion strains, locus YNL128W, strain TEP1, stronger effect = lower value 1.02 | S. cerevisiae deletion strains, locus YNL153C, strain GIM3, stronger effect = lower value 1.02 | S. cerevisiae deletion strains, locus YNL209W, strain ssb2, stronger effect = lower value 0.994 | S. cerevisiae deletion strains, locus YNL233W, strain BNI4, stronger effect = lower value 0.982 | S. cerevisiae deletion strains, locus YNL248C, strain rpa49, stronger effect = lower value 0.979 | S. cerevisiae deletion strains, locus YNL250W, strain rad50, stronger effect = lower value 0.979 | S. cerevisiae deletion strains, locus YNL271C, strain bni1, stronger effect = lower value 0.968 | S. cerevisiae deletion strains, locus YNL298W, strain CLA4, stronger effect = lower value 0.98 | S. cerevisiae deletion strains, locus YNL307C, strain MCK1, stronger effect = lower value 0.992 | S. cerevisiae deletion strains, locus YNL322C, strain KRE1 (second series), stronger effect = lower value 0.98 | S. cerevisiae deletion strains, locus YNL322C, strain KRE1, stronger effect = lower value 1.01 | S. cerevisiae deletion strains, locus YNR049C, strain mso1, stronger effect = lower value 0.989 | S. cerevisiae deletion strains, locus YNR052C, strain pop2, stronger effect = lower value 0.986 | S. cerevisiae deletion strains, locus YOL006C, strain TOP1, stronger effect = lower value 1.06 | S. cerevisiae deletion strains, locus YOL012C, strain htz1 0.953 | S. cerevisiae deletion strains, locus YOL147C, strain pex11, stronger effect = lower value 0.993 | S. cerevisiae deletion strains, locus YOR001W, strain rrp6, stronger effect = lower value 0.998 | S. cerevisiae deletion strains, locus YOR061W, strain CKA2, stronger effect = lower value 1.01 | S. cerevisiae deletion strains, locus YOR069W, strain VPS5, stronger effect = lower value 1.01 | S. cerevisiae deletion strains, locus YOR070C, strain gyp1, stronger effect = lower value 0.986 | S. cerevisiae deletion strains, locus YOR080W, strain dia2, stronger effect = lower value 0.963 | S. cerevisiae deletion strains, locus YOR083W, strain WHI5, stronger effect = lower value 0.995 | S. cerevisiae deletion strains, locus YOR106W, strain vam3, stronger effect = lower value 0.991 | S. cerevisiae deletion strains, locus YOR136W, strain idh2, stronger effect = lower value 0.992 | S. cerevisiae deletion strains, locus YOR144C, strain elg1, stronger effect = lower value 0.995 | S. cerevisiae deletion strains, locus YOR184W, strain ser1, stronger effect = lower value 0.991 | S. cerevisiae deletion strains, locus YOR265W, strain rbl2, stronger effect = lower value 0.985 | S. cerevisiae deletion strains, locus YOR270C, strain vph1, stronger effect = lower value 1 | S. cerevisiae deletion strains, locus YOR290C, strain snf2, stronger effect = lower value 1 | S. cerevisiae deletion strains, locus YOR316C, strain cot1, stronger effect = lower value 0.992 | S. cerevisiae deletion strains, locus YPL051W, strain arl3, stronger effect = lower value 0.995 | S. cerevisiae deletion strains, locus YPL055C, strain LGE1, stronger effect = lower value 1.03 | S. cerevisiae deletion strains, locus YPL078C, strain atp4, stronger effect = lower value 0.998 | S. cerevisiae deletion strains, locus YPL106C, strain sse1, stronger effect = lower value 0.98 | S. cerevisiae deletion strains, locus YPL240C, strain hsp82, stronger effect = lower value 1 | S. cerevisiae deletion strains, locus YPL241C, strain CIN2, stronger effect = lower value 1.01 | S. cerevisiae deletion strains, locus YPR119W, strain clb2, stronger effect = lower value 0.994 | S. cerevisiae deletion strains, locus YPR141C, strain kar3, stronger effect = lower value 0.978 | S. cerevisiae deletion strains, locus YPR163C, strain tif3, stronger effect = lower value 0.987 | S. cerevisiae deletion strains, locus YPR167C, strain met16, stronger effect = lower value 0.989 | S. cerevisiae deletion strains, strain wtn01, stronger effect = lower value 0.984 | S. cerevisiae strains, strain wild type, stronger effect = lower value 1.01
